Measurements published in PubChem BioAssay (Tox21).
“And” between values parts separate entries of the source, which are not always exact repeats. Equal entries are not always repeated. Inconclusive results are not listed. Where a call stands in place of a potency, no number is given. Some compounds were tested as several samples or in several runs, with calls that do not always agree. The source made the active and inactive calls. Unless noted, the call rests on the fitted dose curve; in most records, active means well fitted curve in the direction sought with a large enough effect in the repeat runs; inconclusive means weak or mixed curves; inactive means no such curve, though single readings can be large; an effect the other way counts as inactive or inconclusive.

How the values were obtained:
[1] = qHTS assay to identify small molecule agonists of the peroxisome proliferator-activated receptor delta (PPARd) signaling pathway - cell viability counter screen (AID 743211); further: nearly all actives have a fitted effect of over 55% in size; further: potency means the concentration at half of the fitted maximal effect
How it was run: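 Viability was measured as CellTiter-Glo luminescence (30 min, room temperature) in the same wells as the beta-lactamase readout. GeneBLAzer PPARd UAS-bla HEK293H cells received compound after 5 h plating and were incubated 17 h at 37 C.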

[2] = qHTS assay to identify small molecule antagonists of the peroxisome proliferator-activated receptor delta (PPARd) signaling pathway - cell viability counter screen (AID 743213); further: nearly all actives have a fitted effect of over 50% in size; further: potency means the concentration at half of the fitted maximal effect
How it was run: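 Cytotoxicity counter screen: CellTiter-Glo luminescence read 30 min after addition, in the same wells as the reporter assay. There, PPARd UAS-bla HEK293H cells (3000/well) were treated 17 h at 37 C with compound and 300 nM L165041.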

[3] = qHTS assay to identify small molecule agonists of the farnesoid-X-receptor (FXR) signaling pathway - cell viability counter screen (AID 743218); further: nearly all actives have a fitted effect of over 45% in size; further: potency means the concentration at half of the fitted maximal effect
How it was run: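 Readout: CellTiter-Glo luminescence, 30 min RT, multiplexed after the FXR-bla FRET reading. HEK 293T FXR-UAS-bla cells received compound 5 h post-plating and were incubated 16 h at 37 C.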

[4] = qHTS assay to identify small molecule antagonists of the farnesoid-X-receptor (FXR) signaling pathway - cell viability counter screen (AID 743221; active means well fitted cell-killing curve with a large enough effect in the repeat runs, not every such curve was filed as active; further: nearly all actives have a fitted effect of over 50% in size; further: potency means the concentration at half of the fitted maximal effect)
How it was run: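 Cytotoxicity counter screen run in the FXR-bla reporter wells: HEK 293T cells exposed to compound with 50 uM (final) chenodeoxycholic acid for 16 h, 37 C, then viability measured by CellTiter-Glo luminescence after 30 min, room temperature.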

[5] = target: Vitamin D3 receptor (Homo sapiens) (UniProt P11473); assay: qHTS assay to identify small molecule agonists of the vitamin D receptor (VDR) signaling pathway (AID 743222; calls by dose curve)
How it was run: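 Following 4 h attachment at 37C, VDR-bla cells (2,000 per well) received DMSO-dissolved compounds or controls. After 16 h incubation, LiveBLAzer B/G FRET substrate was added and fluorescence read 2 h later at room temperature.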

[6] = target: Vitamin D3 receptor (Homo sapiens) (UniProt P11473); assay: qHTS assay to identify small molecule antagonists of the vitamin D receptor (VDR) signaling pathway (AID 743223; active means well fitted inhibition curve with a large enough effect in the signal ratio in the repeat runs, not every such curve was filed as active; the % refers to the signal ratio)
How it was run: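 Antagonist mode: compound added to VDR-bla cells alongside agonist 1alpha,25-dihydroxyvitamin D3 (3 nM final), incubation 16 h at 37C. Read-out is LiveBLAzer FRET fluorescence, 2 h at room temperature.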

[7] = target: Bile acid receptor (Homo sapiens) (UniProt Q96RI1); assay: qHTS assay to identify small molecule agonists of the farnesoid-X-receptor (FXR) signaling pathway (AID 743220; active means well fitted activation curve with a large enough effect in the signal ratio in the repeat runs, not every such curve was filed as active; the % refers to the signal ratio)
How it was run: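 FXR-UAS-bla HEK 293T cells carrying a UAS-driven beta-lactamase reporter were plated for 5 h at 37C/5% CO2, then exposed to DMSO-dissolved Tox21 10K compounds for 16 h at 37C. A LiveBLAzer B/G FRET substrate was loaded for 2 h at room temperature before fluorescence reading.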

Chain of Bile acid receptor (Homo sapiens) (Q96RI1 whole entry, looked up): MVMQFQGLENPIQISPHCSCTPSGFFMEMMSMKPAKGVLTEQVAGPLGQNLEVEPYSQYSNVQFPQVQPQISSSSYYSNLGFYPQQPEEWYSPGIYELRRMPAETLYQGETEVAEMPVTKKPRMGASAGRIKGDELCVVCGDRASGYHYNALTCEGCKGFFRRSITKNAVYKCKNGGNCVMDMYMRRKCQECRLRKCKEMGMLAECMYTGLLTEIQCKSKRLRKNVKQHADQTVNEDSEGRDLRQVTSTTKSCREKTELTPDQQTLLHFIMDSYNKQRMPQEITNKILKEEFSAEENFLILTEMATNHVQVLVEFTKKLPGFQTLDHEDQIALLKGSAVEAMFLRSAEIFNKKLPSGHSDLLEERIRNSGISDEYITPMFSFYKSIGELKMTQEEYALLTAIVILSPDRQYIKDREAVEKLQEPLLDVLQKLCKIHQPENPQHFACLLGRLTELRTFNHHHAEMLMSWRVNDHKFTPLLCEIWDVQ
Chain of Vitamin D3 receptor (Homo sapiens) (P11473 whole entry, looked up): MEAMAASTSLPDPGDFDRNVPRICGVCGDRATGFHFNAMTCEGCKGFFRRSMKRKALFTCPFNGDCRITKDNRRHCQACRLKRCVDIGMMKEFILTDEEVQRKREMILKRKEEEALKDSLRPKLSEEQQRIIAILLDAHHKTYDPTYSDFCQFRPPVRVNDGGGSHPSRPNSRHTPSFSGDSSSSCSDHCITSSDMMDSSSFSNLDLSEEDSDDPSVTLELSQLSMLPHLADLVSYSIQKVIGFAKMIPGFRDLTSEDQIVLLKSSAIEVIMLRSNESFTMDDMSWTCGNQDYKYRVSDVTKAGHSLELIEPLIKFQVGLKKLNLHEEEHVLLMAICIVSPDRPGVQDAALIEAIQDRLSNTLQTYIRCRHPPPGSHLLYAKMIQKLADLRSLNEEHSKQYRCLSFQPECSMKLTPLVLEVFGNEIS

| SMILES | Potency [1] | Potency [2] | Potency [3] | Potency [4] | Potency [5] | Potency [6] | Potency [7] |
| --- | --- | --- | --- | --- | --- | --- | --- |
| C=C(C)C(=O)[O][Sn]([CH2]CCC)([CH2]CCC)[CH2]CCC | 871 nM (active) | 1.55 µM (active) | 0.616 µM (active) | 0.977 µM (active) | inactive | – | – |
| [Cl-].[Cl-].[Cl-].[Yb+3] | inactive | inactive | inactive | inactive | – | – | – |
| [F][Sn]([c]1ccccc1)([c]1ccccc1)[c]1ccccc1 | 871 nM (active) | 0.977 µM (active) | 0.977 µM (active) | 1.55 µM (active) | inactive | – | – |
| CC(=O)[O-].CC(=O)[O-].[Co+2] | inactive | inactive | inactive | inactive | – | – | – |
| COc1nc(C)nc(NC(=O)NS(=O)(=O)c2ccccc2Cl)n1 | inactive | inactive | inactive | inactive | inactive | inactive | – |
| CCN(CC)C(=S)S | 13.9 µM (active) and 3.87 µM (active) and 4.9 µM (active) | inactive and 6.13 µM (active) and 3.47 µM (active) | 12.4 µM (active) | 22.1 µM (active) and 4.87 µM (active) and 7.76 µM (active) | inactive | – | – |
| CC(=O)[O-].CC(=O)[O-].CC(=O)[O-].[Cr+3] | inactive | inactive | inactive | inactive | – | – | – |
| CC(Cc1ccc(OCC(=O)O)cc1)NCC(O)c1csc(C(F)(F)F)n1 (stereo not given) | inactive | inactive | inactive | inactive | inactive | inactive | – |
| CCCCN(CCCC)C(=S)[S-].CCCCN(CCCC)C(=S)[S-].[Ni+2] | inactive | inactive | inactive | inactive | inactive | inactive | – |
| O=[N+]([O-])c1ccccc1-c1ccccc1 | inactive | inactive | inactive | inactive | – | – | – |
| COC(=O)/C=C(\C)OP(=O)(OC)OC | inactive | inactive | inactive | inactive | – | inactive | inactive |
| C#CC1(O)CCCCC1 | inactive | inactive | inactive | inactive | – | – | – |
| CCC[CH2][Sn]([CH2]CCC)([CH2]CCC)[O][Sn]([CH2]CCC)([CH2]CCC)[CH2]CCC | 676 nM (active) | 0.759 µM (active) | 0.479 µM (active) | 1.2 µM (active) | – | – | – |
| CC(=O)[O][Sn]([c]1ccccc1)([c]1ccccc1)[c]1ccccc1 | 97.7 nM (active) | 0.275 µM (active) | 0.0977 µM (active) | 0.138 µM (active) | – | – | – |
| O=S1OCC2C(CO1)C1(Cl)C(Cl)=C(Cl)C2(Cl)C1(Cl)Cl (stereo not given) | 24500 nM (active) | 54.9 µM (active) | 38.9 µM (active) | – | – | – | – |
| [O]=[Cr](=[O])([OH])[O][Cr](=[O])(=[O])[OH] | 22.1 µM (active) and 27.5 µM (active) | 7.83 µM (active) and 21.8 µM (active) | 27.5 µM (active) | 19.7 µM (active) and 24.5 µM (active) | inactive | – | – |
| N#Cc1sc2c(=O)c3ccccc3c(=O)c=2sc1C#N | 7760 nM (active) | 12.3 µM (active) | 34.7 µM (active) | 34.7 µM (active) | – | – | inactive |
| O=C(CCCCl)c1ccc(F)cc1 | inactive | inactive | inactive | inactive | – | – | – |
| CC[C@H](C)[C@H]1O[C@]2(C=C[C@@H]1C)C[C@@H]1C[C@@H](C/C=C(\C)[C@@H](O[C@H]3C[C@H](OC)[C@@H](O[C@H]4C[C@H](OC)[C@@H](NC)[C@H](C)O4)[C@H](C)O3)[C@@H](C)/C=C/C=C3\CO[C@@H]4[C@H](O)C(C)=C[C@@H](C(=O)O1)[C@]34O)O2 | 3090 nM (active) | 3.89 µM (active) | 5.49 µM (active) | 8.71 µM (active) | – | – | – |
| O=[N+]([O-])c1cc(C(F)(F)F)c(Cl)c([N+](=O)[O-])c1Nc1ncc(C(F)(F)F)cc1Cl | 8710 nM (active) | 6.16 µM (active) | 15.5 µM (active) | 21.9 µM (active) | – | – | – |
| CCc1cccc(C)c1N(C(=O)CCl)[C@@H](C)COC | inactive | inactive | inactive | inactive | – | – | – |
| C1=CCC=C1 | inactive | inactive | inactive | inactive | – | – | – |
| CC#C[C@]1(O)CC[C@H]2[C@@H]3C[C@H](C)C4=CC(=O)CC[C@]4(C)[C@H]3CC[C@@]21C | inactive | inactive | inactive | inactive | – | – | inactive |
| CN/C(=N\[N+](=O)[O-])NCc1cnc(Cl)s1 | inactive | inactive | inactive | inactive | inactive | inactive | – |
| CN | inactive | inactive | inactive | inactive | – | inactive | – |
| [C-]1=CC=CC1.[Cl][Zr+2][Cl].c1cc[cH-]c1 | inactive | inactive | inactive | inactive | – | – | – |
